# This is a sample that favours compounds with a hit; in the whole collection about 2.4% have one here.
# PKM2 activator: activators of human pyruvate kinase M2 | P14618 | purified PKM2, Kinase-Glo ATP luminescence, activation; response scale: 0% is enzyme alone, no compound | Potency, µM (doses to about 57.5 µM), for inactives: top-dose activation, usual class: activators | 260,000 tested, 0.34% active; note: % is set by controls: 0 for no effect and ±100 for the full control effect; nearly all actives have a fitted effect of over 55% in size
#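 Purified hPK-M2 (>95%) run at intermediate activity with 0.1 mM ADP and 0.5 mM PEP in 50 mM imidazole pH 7.2, KCl, MgCl2; 1 h room temperature. ATP formed read by Kinase-Glo luminescence; normalized to uninhibited and no-enzyme controls.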
# Tb PFK inh-1: inhibitors of T. brucei phosphofructokinase; O15648; T. brucei PFK, ADP-Glo luminescence; Potency, µM (series often up to 57.5 µM), for inactives: at the top dose activity, negative = inhibition, hits mostly inhibitors; 330,000 tested, 0.17% active; AID 485367;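 note: 0% = uninhibited 1x PFK enzyme wells and -100% = no-enzyme wells; nearly all actives have a fitted effect of over 60% in size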
# Target sequence (O15648 whole entry, looked up): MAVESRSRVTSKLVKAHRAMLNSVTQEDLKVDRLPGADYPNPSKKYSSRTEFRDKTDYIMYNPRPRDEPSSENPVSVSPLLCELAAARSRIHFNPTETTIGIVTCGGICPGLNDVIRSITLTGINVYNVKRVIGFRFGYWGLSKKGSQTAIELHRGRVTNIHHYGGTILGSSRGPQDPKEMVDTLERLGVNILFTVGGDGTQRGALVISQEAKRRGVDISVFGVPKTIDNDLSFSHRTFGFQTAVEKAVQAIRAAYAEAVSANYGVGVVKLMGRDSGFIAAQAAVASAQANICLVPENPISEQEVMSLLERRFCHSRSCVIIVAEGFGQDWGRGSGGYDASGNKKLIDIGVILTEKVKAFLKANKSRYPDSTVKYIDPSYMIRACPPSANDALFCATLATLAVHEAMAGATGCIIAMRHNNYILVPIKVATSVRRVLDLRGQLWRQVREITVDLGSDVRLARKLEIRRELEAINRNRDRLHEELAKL
#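 Compounds were pin-transferred as a titration series up to 57 uM into substrate buffer (0.5 mM F6P, 0.1 mM ATP, pH 8.0), then 1.25 nM PFK was added and reactions ran 45 min before ADP-Glo detection.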
# PGK inhibitor: inhibitors of T. brucei phosphoglycerate kinase; AID 602233; P07378; 380,000 tested, 0.043% active; Potency, µM (highest dose often 57.5 µM), inactives show at the top dose activity change, negative = inhibition, most hits filed as inhibitors; PGK/GAPDH coupled, Kinase-Glo luminescence, 60 min; note: % is set by controls: 0 for no effect and ±100 for the full control effect; nearly all actives have a fitted effect of over 60% in size
#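 Luminescent ATP detection (Kinase-Glo Plus) follows a 60-minute room-temperature incubation, with wells lacking PGK as controls. Buffer: 100 mM TEA (pH 7.6), 5 mM MgCl2, 0.01% Tween-20. Coupling enzyme GAPDH (100 nM final) supplies unstable 1,3-BPG in-well.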
# ELG1 DNA repair: inhibitors of ELG1-dependent DNA repair in HEK293T cells; 330,000 tested, 2.3% active; HEK293T ELG1-luciferase reporter, luminescence, 16 h; DNA damage induced by 5-fluorouridine; Potency, µM (series often up to 46.1 µM), inactives show top-dose activity change, negative = inhibition, actives largely listed as inhibitors; note: % is set by controls: 0 for no effect and ±100 for the full control effect; nearly all actives have a fitted effect of over 55% in size
#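 Quantitative HTS, concentration-response format. 2,000 cells/well co-treated with 5-fluorouridine and compound, 16 hr in 5% CO2 at 37 °C; ONE-Glo luminescence read after 30 min.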
# Rango complex inh: prevents formation of the Rango-importin beta complex | 340,000 tested, 0.031% active | Q14974 | Potency, µM (highest dose often 92.2 µM), without a hit: at the highest dose inhibition of complex formation | Rango CFP/YFP FRET sensor + importin beta, 45 min; calls by dose curve;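 note: 0% = DMSO wells and 100% = buffer wells lacking importin beta; nearly all actives have a fitted effect of over 15% in size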
#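 Inhibition scored from the CFP 486 nm/YFP 530 nm FRET ratio 45 min after adding 0.125 microM importin beta to 50 nM Rango biosensor preincubated 5 min with compound (room temperature, PBS with DTT, Tween-20, BSA). No-importin wells as positive control.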
# Rango release inh: inhibition of RanGTP-driven Rango-importin beta dissociation | O95149+P62826 | Biochemical FRET Rango-importin beta, RanGTP-induced dissociation | Potency, µM (titrated, usually from 46.1 µM), for inactives: top-dose activity change, negative = inhibition | 340,000 tested, 0.071% active | AID 540253; calls by dose curve; note: % of control where 0% means no effect; nearly all actives have a fitted effect of over 45% in size
#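 Recombinant Rango FRET biosensor (EYFP–snurportin 1 IBB–cerulean CFP10) at 0.1 uM premixed with 0.25 uM importin beta in PBS, 1 mM DTT, 0.02% Tween-20, 0.1% BSA. Compound added 5 min; RanGTP-RCC1 (0.6 uM Ran, 2 mM GTP, 0.2 uM RCC1) then triggers release, read at 45 min.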
# Tb PFK KinaseGlo: inhibits T. brucei PFK measured by ATP depletion; shares compounds with Tb PFK inh-1; Tb PFK enzyme, ATP depletion, Kinase-Glo Plus luminescence; Potency, µM (doses to about 57.5 µM), for inactives: at the highest dose inhibition; 1,100 tested, 47% active; AID 504636; calls by dose curve; note: nearly all actives have a fitted effect of over 60% in size
# Tb PFK inh-2: validation of T. brucei phosphofructokinase inhibitors | shares compounds with Tb PFK inh-1 | purified T. brucei PFK, ADP-Glo luminescence, 45 min | Potency, µM (highest dose often 57.5 µM), for inactives: at the top dose activity change, negative = inhibition, hits mostly inhibitors | 1,100 tested, 41% active | AID 504637;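 note: plate controls were full PFK enzyme control for no effect and no enzyme control for full effect; nearly all actives have a fitted effect of over 60% in size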
# Starred values were filed as active, the others as inactive; u = inconclusive; x = no result shown. Unless noted, calls come from the whole dose curve; as a rule, active = well fitted curve in the direction sought with a large enough effect; inconclusive = small, poorly fitted or top-dose-only effect, or another doubt; inactive = no such curve, though single readings can be large; an effect the other way counts as inactive or inconclusive. Potency is the fitted concentration of half-maximal effect.
SMILES,PKM2 activator,Tb PFK inh-1,PGK inhibitor,ELG1 DNA repair,Rango complex inh,Rango release inh,Tb PFK KinaseGlo,Tb PFK inh-2
NS(=O)(=O)c1ccc(NC(=S)Nc2cc(Cl)c(Cl)cc2Cl)cc1,-16%,u,-1%,2%,0%,20%,27µM*,u
O=C(COc1ccccc1)c1cn(Cc2ccccc2)c2ccccc12,14%,0%,2%,u,-2%,4%,x,x
CC(=O)N1c2ccc(S(=O)(=O)N3CCCC(C(=O)Nc4cc(C)cc(C)c4)C3)cc2CC1C (stereo not drawn),0%,1%,1%,u,0%,-8%,x,x
CCn1c(=O)oc2cc(NC(=O)CCl)ccc21,1%,-4%,-6%,u,5%,0%,x,x
Cc1cc[n+](-c2[nH]c(=O)sc2/C=N/N=C(\[O-])c2ccncc2)cc1,x,19µM*,-6%,1%,3%,-2%,u,-21%
CC(=O)c1ccc(NC(=S)Nc2ccc(Br)c(Cl)c2)cc1,-33%,12µM*,-8%,1%,0%,-3%,30µM*,u
CC(Cc1ccccc1)NC(=O)NC(C)Cc1ccccc1 (stereo not drawn),-7%,0%,0%,u,1%,5%,x,x
NC[C@H](O)c1ccc(O)c(O)c1,x,2.1µM*,-4%,u,u,3%,17%,-20%
O=C(CSc1nnc(NC(=O)c2cccc(F)c2)s1)NCc1ccco1,1%,1%,3%,u,0%,9%,x,x
O=C(Nc1ccc(Br)cc1C(=O)c1ccccc1)c1ccccc1,x,x,2%,x,x,x,x,x
CCOC(=O)Cn1c(=N)n(CCOc2ccc(F)cc2)c2ccccc21,-3%,5.4µM*,-11%,-15%,2%,7%,3µM*,5.4µM*
CCC12CN3CC(CC)(CN(C1)C3c1c(C)[nH]c(=O)[nH]c1=O)C2=O (stereo not drawn),x,x,-6%,x,x,x,x,x
O=C1OC(/C(=C\Nc2ccc(F)cc2F)[N+](=O)[O-])c2ccccc21 (stereo not drawn),13%,u,5%,4%,0%,27%,3%,-1%
NCCc1c[nH]c2ccc(F)cc12,-14%,u,x,5%,x,x,u,u
CC(CNc1ccccc1O)C(=O)O (stereo not drawn),-2%,24µM*,u,-3%,-1%,10%,u,u
O=C(COC(=O)Cc1cccc(C(F)(F)F)c1)NCc1ccco1,x,8.5µM*,u,12%,-3%,20%,3.8µM*,11µM*
C=CC[C@@H](CC(=O)N[C@H](CO)Cc1ccccc1)C(=O)NCCOC(=O)[C@@H](CC=C)Cc1ccc(F)cc1,x,-5%,-5%,u,1%,3%,x,x

# Source: PubChem BioAssay (National Center for Advancing Translational Sciences (NCATS))
